A selection: hits, their analogues and other compounds. The true share with any hit is near 0.75%.
Y pestis TopoI – Yersinia pestis topoisomerase I inhibitors, primary screen, biochemical, cleavage product accumulation, plate reader, single point | 0.064% of 360,000 active | Y. pestis Topo-I cleavage product accumulation | activity, % at 10 µM; in the data active means activity above about 50%, passing the limit was not always enough
Mtb hypoxia inh – PubChem AID 1159583. 0.1% of 300,000 active. fluorescence inhibition, % (no concentration beside the values). M. tuberculosis hypoxia-regulated fluorescent reporter, fluorescence; in the data active means fluorescence inhibition mostly above about 23%, no sharp cut-off; inactive means mostly below about 17%
TcdB GH inh – TcdB glycohydrolase inhibitors, primary screen, biochemical, single point, plate reader. TcdB glycohydrolase enzymatic assay. 0.24% of 350,000 active. inhibition, % at 9.99 µM. AID 652162, 2013; in the data active means inhibition above about 10%
ugtP null kill – growth inhibition of ugtP-null S. aureus, primary screen, RN4220 ugtP deletion, OD600; 16 h; growth inhibition, % (concentration not given with the values); AID 1259309, 2017; 0.54% of 330,000 active; in the data active means growth inhibition above about 68%;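 further: plate controls were untreated wells for no effect and antibiotic for full effect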
Mtb BioA inh – M. tuberculosis BioA enzyme inhibitors, primary screen, biochemical, plate reader, single point, HTS. 7,8-diaminopelargonic acid synthase BioA (Mycobacterium tuberculosis). 0.096% of 360,000 active. purified M. tuberculosis BioA enzyme. AID 602481, 2012. inhibition, % at 9.99 µM; in the data active means inhibition above about 40%
RN4220 kill – growth inhibition of S. aureus RN4220, primary screen, OD600; 16 h; inhibition, % (test concentration not listed); 0.33% of 330,000 active; in the data active means inhibition above about 85%;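 further: plate controls were untreated cells for no effect and reference antibiotic for full effect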
The depositor's hits bear a star; · = no result given.

SMILES	Y pestis TopoI	Mtb hypoxia inh	TcdB GH inh	ugtP null kill	Mtb BioA inh	RN4220 kill
O=C1OCCC1=Cc1ccccc1	7.8	5.2	0.9	4.8	·	6.5
CC(=NNC(=S)NCc1ccccc1)c1cccs1	·	6.4	·	0.3	·	3.8
O=C(N[C@@H](Cc1c[nH]c2ccccc12)C(=O)O)C1CCN(S(=O)(=O)c2cccs2)CC1	-4.8	0.4	10.5*	-1.5	0.7	-4.5
Cc1ccc(NCSc2ccc(Cl)cc2)cc1	0.4	14.2	2.1	6.2	-0.4	4.4
O=C1CCCCC=CCC(CC(=O)N(CCO)Cc2ccccc2)C(=O)NCC(c2ccccc2)O1 (centres undefined)	·	-7.5	·	1.3	·	2.9
COc1ccc(-c2nc(CN3CCN(Cc4cccc(F)c4)CC3)c(C)o2)cc1	54.8*	8.8	0.8	3.1	4.2	1.8
CCCNS(=O)(=O)c1ccc(OCC(=O)OC)cc1	-11.8	5.8	·	-1.1	-0.5	1.9
Cc1ccnc(N2C(=O)c3cccc4c([N+](=O)[O-])ccc(c34)C2=O)c1	3.9	2.7	0.2	2.3	-1.5	3.5
Cc1cc(C)cc(C(=O)NCC(=O)OCC(=O)N(C)c2ccccc2)c1	3.0	9.4	-7.3	0.3	·	-1.0
Cc1cccc(C(=O)NC(=S)Nc2ccc(Cc3ccncc3)cc2)c1	3.9	17.2	·	78.5	0.2	-0.6
O=C(CCCC(=O)Nc1cccc(Br)c1)NN=Cc1cc([N+](=O)[O-])ccc1O	·	-6.6	·	79.1	·	88.4*
COc1ccc(NC(=O)CN2CCN(c3nc(-c4ccc(F)cc4)cs3)CC2)c(OC)c1	53.9*	10.4	1.0	-10.1	·	0.9
Cn1c(SCc2ccccc2)nc(C(F)(F)F)cc1=O	-4.9	9.4	0.5	-5.7	·	11.5
CC1OC(n2cc(F)c(=O)[nH]c2=O)C(O)C1O (centres undefined)	·	-6.6	·	97.3*	·	76.5
O=C(Nc1ccc2c(c1)OCCO2)c1cc2ccccc2o1	4.4	9.3	10.2*	-1.9	6.3	4.7
Cc1nn(Cc2ccccc2Cl)c(Cl)c1C(=O)O	-6.9	2.6	1.7	5.2	-2.0	12.0
Cc1cc(C(F)F)nn1CC(=O)NC1C(=O)N2C(C(=O)O)=C(CSc3nnnn3C)CSC12 (centres undefined)	3.8	·	0.0	99.6*	·	99.8*
Oc1c(Cl)c(Cl)c(Cl)c(Cl)c1Cl	0.8	6.7	0.1	100.4*	-1.4	100.2*
CCC1Cc2cc(O)ccc2C2=C1c1ccc(O)cc1CC2CC (centres undefined)	·	5.7	·	88.8	·	97.8*
CCCCN1C(N)=NCC1Cc1ccc(O)cc1 (centres undefined)	·	-7.6	·	-1.6	·	-1.2
COc1ccc2sc(-c3ccccc3OC)c(-c3ccc(OCCN(C)C)cc3)c2c1	-21.9	20.0	2.8	88.0*	-0.8	1.9
C=CCOc1ccc2c(c1)CCC1C2CCC2(C)C(O)C(O)CC12 (centres undefined)	7.9	-6.2	3.0	84.4*	-1.0	-7.9
CCOc1ccc2nc3cc(NCc4ccc(OC)cc4)ccc3c(N)c2c1	-30.6	-5.8	1.0	100.0*	-4.1	100.6*
Cc1ccc(S(=O)(=O)N2CCOCC2)cc1C(=O)NCCCN1CCCC1=O	-3.0	·	10.6*	·	-4.0	·
CC(=O)OC1C(=O)[C@@]2(C)C(O)CC3OC[C@@]3(OC(C)=O)C2C(OC(=O)c2ccccc2)[C@]2(O)CC(OC(=O)C(O)C(NC(=O)c3ccccc3)c3ccccc3)C(C)=C1C2(C)C (some centres undefined)	·	-18.0	·	-5.6	·	-0.1
SMILES	Y pestis TopoI	Mtb hypoxia inh	TcdB GH inh	ugtP null kill	Mtb BioA inh	RN4220 kill
CCOC(=O)C1=C(O)C(=Cc2ccc(CNC(=O)C(=O)Nc3ccccc3)o2)N=C1C	·	2.8	·	-11.8	·	4.2
O=C(NCCN1CCOCC1)c1ccc2c(c1)N(Cc1ccccc1F)C(=O)c1ccccc1S2	16.8	1.6	2.1	1.1	-0.1	0.2
CC(=O)N1CCN(c2ccc(NC(=S)NC(=O)c3ccc(C)c([N+](=O)[O-])c3)cc2)CC1	10.2	14.5	-0.2	90.1*	·	3.6
COc1ccc(C(=O)Nc2ccc(N3CCN(C)CC3)cc2)cc1[N+](=O)[O-]	3.3	9.6	-1.0	2.7	·	9.7
N=c1c2c(-c3ccccc3)c(-c3ccccc3)n(Cc3ccco3)c2ncn1Cc1ccccc1	16.8	7.0	·	-7.8	0.8	1.0
COc1ccccc1-c1sc2ccccc2c1-c1ccc2c(c1)OCCO2	-12.8	5.1	2.8	99.0*	-1.1	-9.7
O=C(COc1ccc(-c2ccccc2)cc1)NN=Cc1cc(O)ccc1Br	·	1.8	·	14.5	·	38.5
CN(C)S(=O)(=O)c1ccc(NC(=O)c2cc3ccccc3o2)cc1	-0.4	0.3	·	7.4	43.9*	5.6
O=C(NC1CCCc2c1cnn2-c1cc(F)cc(F)c1)c1cc[n+]([O-])cc1 (centres undefined)	-0.9	2.1	0.9	-5.5	0.4	-1.6
COc1ccc(-c2oc(=O)c3cc(OC)c(OC)cc3c2C=Cc2cccc([N+](=O)[O-])c2)cc1	·	-8.5	·	-9.6	·	10.0
COc1cc(C=NNC(=O)c2ccccc2)ccc1OS(=O)(=O)c1ccccc1	·	3.6	·	89.7*	·	-3.4
COc1ccc(CNC(=O)C(C)OC(=O)CON=C(C)c2ccc3c(c2)OCO3)cc1 (centres undefined)	·	6.5	·	3.1	·	2.2
CC(=O)c1ccc(N2CCN(C(=O)c3cc(-c4ccc5c(c4)OCO5)nc4ccccc34)CC2)cc1	40.8	·	·	100.6*	-1.4	-9.9
COc1cc(C=C[N+](=O)[O-])ccc1O	·	24.5	·	9.1	·	8.5
O=C(NN=Cc1c[nH]c2ccccc12)c1cccs1	·	4.8	·	0.9	·	5.3
CCN(CC)CCN1C(=O)/C(=C\c2ccc(Cl)c([N+](=O)[O-])c2)SC1=Nc1ccc(OC)cc1	7.8	3.9	-0.2	92.9*	-0.1	-6.2
CCOc1ccc(NC(=S)NC(=O)c2cnn(CC)c2)c([N+](=O)[O-])c1	10.7	1.7	1.2	84.6*	-2.2	3.5
Cc1cccc(C=NNC(=O)c2ccc(Cl)cc2)c1O	·	17.5	·	73.4	·	92.6*
CCCCCC(=O)NC(=S)Nc1ccc(N2CCOCC2)cc1	-1.9	·	0.8	91.1*	·	1.0
O=C1Nc2ccc(Br)cc2C12NNc1ccccc1O2 (centres undefined)	-57.6	1.7	1.8	96.8*	0.6	85.4
O=[N+]([O-])c1ccc2c(c1)C(=NO)c1ccccc1-2	·	3.0	·	97.5*	·	12.6
COc1cc2c(cc1OC)C1C(=O)c3ccc4c(c3OC1CO2)CC(C(C)(C)O)O4 (centres undefined)	·	16.1	·	-0.6	·	4.6
CC(=NN=C(N)N)c1ccc(Cl)c(Cl)c1	·	18.1	·	-6.2	·	-15.3
CCCOc1ccc(C(O)=C2C(=O)C(=O)N(CCCOC)C2c2cccnc2)cc1 (centres undefined)	·	-5.6	·	-4.9	·	-2.4
O=C(COC(=O)Cc1cccs1)NCC(=O)Nc1ccc(F)cc1	-6.3	33.4*	1.6	2.3	-0.4	5.2

Source: PubChem BioAssay (several laboratories)
